Results as given in PMC7862700, “An all-to-all approach to the identification of sequence-specific readers for epigenetic DNA modifications on cytosine”.

Experiments:
Experiment in all cases: DAPPL (digital affinity profiling via proximity ligation, sequencing); 10 mM Tris-HCl pH 7.5, 50 mM NaCl, 1 mM DTT, 4% glycerol, room temperature, 30 min; GST-TFs on glutathione beads, 16-mer random dsDNA library, 0.1% formaldehyde crosslink after washing; high values mean tight binding
Settings in all cases: protein: recombinant; tags: N-terminal GST; dsDNA, one strand shown
ELK1 = biological target: T1, ELK1 (Homo sapiens, UniProt P19419 1-428)
T1 sequence: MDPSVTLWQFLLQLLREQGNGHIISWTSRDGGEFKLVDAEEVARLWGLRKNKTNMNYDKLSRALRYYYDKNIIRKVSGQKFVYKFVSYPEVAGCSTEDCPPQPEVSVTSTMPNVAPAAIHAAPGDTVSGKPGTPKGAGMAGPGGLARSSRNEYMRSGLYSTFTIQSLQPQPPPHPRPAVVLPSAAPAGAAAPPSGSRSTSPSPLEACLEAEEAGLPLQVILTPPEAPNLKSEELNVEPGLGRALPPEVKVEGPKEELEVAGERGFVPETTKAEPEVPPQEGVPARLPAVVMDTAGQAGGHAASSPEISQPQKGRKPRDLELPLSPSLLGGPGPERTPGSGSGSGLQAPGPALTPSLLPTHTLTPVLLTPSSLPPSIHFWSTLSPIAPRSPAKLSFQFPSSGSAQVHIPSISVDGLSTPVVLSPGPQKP
Summary of the method: (§1)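 Human transcription factors were made in yeast as GST fusions, captured on glutathione beads and barcoded with DNA. With a tag-only sample included, the pool was incubated with 200 nmole of a random double-stranded 16-mer DNA library in Tris/NaCl/DTT/glycerol buffer at room temperature for 30 min, then crosslinked with 0.1% formaldehyde after washing, ligated by proximity, amplified and sequenced. For binding signal, each hexamer's read frequency for a factor is divided by its frequency for the tag-only sample.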

ERG = biological target: T2, ERG (Homo sapiens, UniProt P11308 1-479)
T2 sequence: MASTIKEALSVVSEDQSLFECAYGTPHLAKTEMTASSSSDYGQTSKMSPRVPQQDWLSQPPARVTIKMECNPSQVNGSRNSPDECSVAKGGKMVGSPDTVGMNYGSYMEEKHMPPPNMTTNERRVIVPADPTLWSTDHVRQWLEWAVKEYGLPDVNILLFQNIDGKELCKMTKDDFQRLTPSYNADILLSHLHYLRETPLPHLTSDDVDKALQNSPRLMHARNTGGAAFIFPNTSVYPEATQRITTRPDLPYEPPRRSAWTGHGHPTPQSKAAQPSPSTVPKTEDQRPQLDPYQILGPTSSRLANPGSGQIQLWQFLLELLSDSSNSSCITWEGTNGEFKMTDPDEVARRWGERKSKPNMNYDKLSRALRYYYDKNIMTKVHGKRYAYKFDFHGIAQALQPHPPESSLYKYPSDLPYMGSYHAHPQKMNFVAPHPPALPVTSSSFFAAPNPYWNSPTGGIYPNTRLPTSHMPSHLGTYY
Summary of the method: as §1

ELF1 = ELF1 (Homo sapiens, UniProt P32519 1-619)
Summary of the method: as §1

EHF = biological target: T3, EHF (Homo sapiens, UniProt Q9NZC4 1-300)
T3 sequence: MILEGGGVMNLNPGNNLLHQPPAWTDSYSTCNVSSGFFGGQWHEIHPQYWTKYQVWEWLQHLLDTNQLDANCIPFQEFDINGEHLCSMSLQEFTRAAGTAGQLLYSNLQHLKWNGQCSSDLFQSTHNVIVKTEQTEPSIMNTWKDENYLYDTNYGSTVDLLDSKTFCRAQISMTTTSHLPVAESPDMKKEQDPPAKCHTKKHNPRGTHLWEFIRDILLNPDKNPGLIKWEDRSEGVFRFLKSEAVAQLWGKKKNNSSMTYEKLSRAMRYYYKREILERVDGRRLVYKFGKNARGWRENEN
Summary of the method: as §1

SPIC = biological target: T4, SPIC (Homo sapiens, UniProt Q8N5J4 1-248)
T4 sequence: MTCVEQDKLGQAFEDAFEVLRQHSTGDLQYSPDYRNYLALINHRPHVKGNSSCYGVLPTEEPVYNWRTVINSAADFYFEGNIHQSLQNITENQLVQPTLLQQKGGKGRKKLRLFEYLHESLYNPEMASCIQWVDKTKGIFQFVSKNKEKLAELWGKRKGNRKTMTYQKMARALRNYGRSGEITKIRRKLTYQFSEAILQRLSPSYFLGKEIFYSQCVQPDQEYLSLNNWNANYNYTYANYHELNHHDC
Summary of the method: as §1

ELF4 = ELF4 (Homo sapiens, UniProt Q99607 1-663)
Summary of the method: as §1

ELK4 = biological target: T5, ELK4 (Homo sapiens, UniProt P28324-2 1-405)
T5 sequence: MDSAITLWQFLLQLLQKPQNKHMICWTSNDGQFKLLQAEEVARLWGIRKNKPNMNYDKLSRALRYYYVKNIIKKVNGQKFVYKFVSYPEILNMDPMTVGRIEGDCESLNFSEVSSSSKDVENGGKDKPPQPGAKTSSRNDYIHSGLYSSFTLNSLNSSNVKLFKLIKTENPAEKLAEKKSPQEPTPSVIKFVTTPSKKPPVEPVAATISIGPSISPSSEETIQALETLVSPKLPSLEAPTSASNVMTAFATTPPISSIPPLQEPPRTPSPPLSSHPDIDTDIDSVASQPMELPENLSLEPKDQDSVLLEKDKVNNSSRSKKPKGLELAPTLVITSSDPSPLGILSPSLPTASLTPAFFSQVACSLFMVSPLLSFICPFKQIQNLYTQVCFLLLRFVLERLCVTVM
Summary of the method: as §1

ELF3 = biological target: T6, ELF3 (Homo sapiens, UniProt P78545 1-371)
T6 sequence: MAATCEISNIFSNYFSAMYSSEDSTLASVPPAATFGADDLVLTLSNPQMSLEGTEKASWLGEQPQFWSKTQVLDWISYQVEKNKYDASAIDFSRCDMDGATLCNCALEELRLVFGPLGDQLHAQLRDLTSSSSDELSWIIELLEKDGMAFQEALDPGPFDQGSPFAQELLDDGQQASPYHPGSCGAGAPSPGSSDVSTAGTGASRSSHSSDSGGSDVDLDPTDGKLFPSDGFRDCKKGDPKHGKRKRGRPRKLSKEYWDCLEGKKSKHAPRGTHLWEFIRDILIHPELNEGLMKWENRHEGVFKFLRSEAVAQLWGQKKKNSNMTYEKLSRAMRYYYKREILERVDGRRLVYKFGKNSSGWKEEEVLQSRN
Summary of the method: as §1

ETV1 = ETV1 (Homo sapiens, UniProt P50549 1-477)
Summary of the method: as §1

ETV3L = biological target: T7, ETV3L (Homo sapiens, UniProt Q6ZN32 1-361)
T7 sequence: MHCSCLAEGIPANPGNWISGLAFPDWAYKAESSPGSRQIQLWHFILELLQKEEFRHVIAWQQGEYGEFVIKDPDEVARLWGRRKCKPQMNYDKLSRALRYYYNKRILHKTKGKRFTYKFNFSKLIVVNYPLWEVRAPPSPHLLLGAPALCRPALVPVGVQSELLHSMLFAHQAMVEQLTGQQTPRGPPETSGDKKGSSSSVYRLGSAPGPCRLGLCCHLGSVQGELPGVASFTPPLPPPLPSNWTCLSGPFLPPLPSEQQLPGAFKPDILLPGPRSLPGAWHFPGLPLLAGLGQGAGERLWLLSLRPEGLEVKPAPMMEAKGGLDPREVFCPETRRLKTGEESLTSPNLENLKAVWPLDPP
Summary of the method: as §1

ETS2 = biological target: T8, ETS2 (Homo sapiens, UniProt P15036 1-469)
T8 sequence: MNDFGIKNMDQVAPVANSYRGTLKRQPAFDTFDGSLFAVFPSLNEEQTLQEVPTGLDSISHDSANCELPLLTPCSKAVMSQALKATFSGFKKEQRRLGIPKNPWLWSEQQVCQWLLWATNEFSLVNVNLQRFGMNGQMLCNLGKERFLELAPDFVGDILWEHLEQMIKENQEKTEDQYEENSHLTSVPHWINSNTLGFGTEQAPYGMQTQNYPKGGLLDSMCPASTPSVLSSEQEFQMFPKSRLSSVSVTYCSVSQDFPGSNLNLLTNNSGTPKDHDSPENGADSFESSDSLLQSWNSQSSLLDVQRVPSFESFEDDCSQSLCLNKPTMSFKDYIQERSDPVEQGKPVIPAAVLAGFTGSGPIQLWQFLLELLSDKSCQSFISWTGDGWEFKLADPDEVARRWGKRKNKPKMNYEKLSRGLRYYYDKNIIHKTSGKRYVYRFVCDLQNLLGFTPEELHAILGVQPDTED
Summary of the method: as §1

ETV3 = biological target: T9, ETV3 (Homo sapiens, UniProt P41162-2 1-143)
T9 sequence: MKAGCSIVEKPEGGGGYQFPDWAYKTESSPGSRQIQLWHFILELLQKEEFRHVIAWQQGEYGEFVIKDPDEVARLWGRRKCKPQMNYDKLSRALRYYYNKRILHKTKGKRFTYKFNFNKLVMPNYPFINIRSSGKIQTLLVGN
Summary of the method: as §1

ETV6 = ETV6 (Homo sapiens, UniProt P41212 1-452)
Summary of the method: as §1

Chain of ELF1 (P32519 whole entry): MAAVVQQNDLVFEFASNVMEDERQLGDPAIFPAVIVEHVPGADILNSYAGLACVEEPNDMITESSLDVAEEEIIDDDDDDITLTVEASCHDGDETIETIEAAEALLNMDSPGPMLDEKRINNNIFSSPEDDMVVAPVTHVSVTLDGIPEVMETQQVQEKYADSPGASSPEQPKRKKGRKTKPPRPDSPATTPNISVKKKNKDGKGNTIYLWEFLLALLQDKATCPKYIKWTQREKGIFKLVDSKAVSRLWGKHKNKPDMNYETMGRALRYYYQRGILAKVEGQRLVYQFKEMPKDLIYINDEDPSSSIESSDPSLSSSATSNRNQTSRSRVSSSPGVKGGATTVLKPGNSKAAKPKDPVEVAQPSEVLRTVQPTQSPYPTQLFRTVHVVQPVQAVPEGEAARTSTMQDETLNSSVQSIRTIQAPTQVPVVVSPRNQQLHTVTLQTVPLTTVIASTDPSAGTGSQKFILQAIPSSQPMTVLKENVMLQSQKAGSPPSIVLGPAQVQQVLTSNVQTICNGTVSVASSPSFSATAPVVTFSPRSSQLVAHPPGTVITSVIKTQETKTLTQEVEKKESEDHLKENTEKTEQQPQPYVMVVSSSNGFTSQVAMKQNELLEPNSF
Chain of ETV1 (P50549 whole entry): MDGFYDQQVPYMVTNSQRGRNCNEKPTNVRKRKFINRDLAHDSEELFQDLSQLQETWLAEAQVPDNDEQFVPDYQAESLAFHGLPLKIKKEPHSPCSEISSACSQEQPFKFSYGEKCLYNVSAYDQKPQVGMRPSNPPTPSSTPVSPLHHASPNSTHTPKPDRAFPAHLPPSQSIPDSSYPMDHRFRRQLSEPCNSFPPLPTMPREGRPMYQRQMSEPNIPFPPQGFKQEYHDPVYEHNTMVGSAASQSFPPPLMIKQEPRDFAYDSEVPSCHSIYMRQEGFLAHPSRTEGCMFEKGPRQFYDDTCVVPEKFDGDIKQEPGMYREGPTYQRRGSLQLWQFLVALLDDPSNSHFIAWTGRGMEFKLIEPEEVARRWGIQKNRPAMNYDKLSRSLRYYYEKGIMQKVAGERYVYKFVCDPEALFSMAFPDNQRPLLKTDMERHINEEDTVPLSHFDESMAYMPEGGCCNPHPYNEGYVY
Chain of ETV6 (P41212 whole entry): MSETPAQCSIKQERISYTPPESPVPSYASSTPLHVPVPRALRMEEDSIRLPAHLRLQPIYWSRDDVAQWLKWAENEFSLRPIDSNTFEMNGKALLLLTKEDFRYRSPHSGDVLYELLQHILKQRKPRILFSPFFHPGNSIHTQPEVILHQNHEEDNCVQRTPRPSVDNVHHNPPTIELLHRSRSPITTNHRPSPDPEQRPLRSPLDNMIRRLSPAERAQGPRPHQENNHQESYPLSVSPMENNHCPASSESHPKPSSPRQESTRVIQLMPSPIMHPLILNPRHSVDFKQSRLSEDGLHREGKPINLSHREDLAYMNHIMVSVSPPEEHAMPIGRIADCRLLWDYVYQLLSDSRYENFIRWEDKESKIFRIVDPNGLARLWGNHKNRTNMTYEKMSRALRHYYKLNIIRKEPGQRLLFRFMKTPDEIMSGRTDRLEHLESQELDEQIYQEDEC
Chain of ELF4 (Q99607 whole entry): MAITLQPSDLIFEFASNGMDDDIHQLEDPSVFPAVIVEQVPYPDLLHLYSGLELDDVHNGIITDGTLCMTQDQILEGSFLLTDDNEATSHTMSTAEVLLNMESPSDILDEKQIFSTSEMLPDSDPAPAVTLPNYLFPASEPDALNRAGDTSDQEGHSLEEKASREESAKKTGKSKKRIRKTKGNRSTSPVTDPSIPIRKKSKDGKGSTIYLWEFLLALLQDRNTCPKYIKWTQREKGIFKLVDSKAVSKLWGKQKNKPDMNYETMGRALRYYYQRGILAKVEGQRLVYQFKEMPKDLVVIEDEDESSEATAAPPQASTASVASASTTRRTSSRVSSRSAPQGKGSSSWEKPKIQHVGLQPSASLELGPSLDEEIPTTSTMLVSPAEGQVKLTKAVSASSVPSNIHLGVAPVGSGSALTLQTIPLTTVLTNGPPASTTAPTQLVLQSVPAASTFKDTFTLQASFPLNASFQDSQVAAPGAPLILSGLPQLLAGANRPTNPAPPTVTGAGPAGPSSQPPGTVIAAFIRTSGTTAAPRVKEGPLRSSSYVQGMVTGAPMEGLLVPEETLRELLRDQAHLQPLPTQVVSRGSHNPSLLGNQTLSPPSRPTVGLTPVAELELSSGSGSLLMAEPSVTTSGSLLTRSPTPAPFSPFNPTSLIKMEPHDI

For CCCCAG, the binding signal (ELK1) was 1 fold enrichment (6-mer frequency, TF over GST control), the binding signal (ERG) was 1.05 fold enrichment (6-mer frequency, TF over GST control) and the binding signal (ELF1) was 1.04 fold enrichment (6-mer frequency, TF over GST control). For the same sequence, the binding signal (EHF) was 1 fold enrichment (6-mer frequency, TF over GST control), the binding signal (SPIC) was 1.14 fold enrichment (6-mer frequency, TF over GST control) and the binding signal (ELF4) was 1.04 fold enrichment (6-mer frequency, TF over GST control). The binding signal (ELK4) was 1.24 fold enrichment (6-mer frequency, TF over GST control), the binding signal (ELF3) was 1.16 fold enrichment (6-mer frequency, TF over GST control) and the binding signal (ETV1) was 1.11 fold enrichment (6-mer frequency, TF over GST control). The binding signal (ETV3L) was 1.11 fold enrichment (6-mer frequency, TF over GST control), the binding signal (ETS2) was 1.04 fold enrichment (6-mer frequency, TF over GST control) and the binding signal (ETV3) was 1.07 fold enrichment (6-mer frequency, TF over GST control). The binding signal (ETV6) was 1.03 fold enrichment (6-mer frequency, TF over GST control).
